Results taken from PubChem BioAssay (Tox21).
Where “and” joins values, the source holds several entries; their conditions need not be identical. Identical values can stand only once. Records with an inconclusive call do not appear. Entries that show only a call come without a potency. Calls of active or inactive are those of the source. Unless noted, the call rests on the fitted dose curve; in most records, active means well fitted curve in the direction sought with a large enough effect in the repeat runs; inconclusive means weak or mixed curves; inactive means no such curve, though single readings can be large; an effect the other way counts as inactive or inconclusive.

How the values were obtained:
[1] = qHTS assay for small molecules that induce genotoxicity in human embryonic kidney cells expressing luciferase-tagged ATAD5 (AID 651632); further: nearly all actives have a fitted effect of over 15% in size; further: potency means the concentration at half of the fitted maximal effect
Outline: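 Test compounds were delivered by pin tool onto HEK293T reporter cells (2,000/well) expressing ATAD5 fused to luciferase. After 16 hr at 37C, 5% CO2, Amplite was added for 30 min at room temperature and luminescence was measured.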

[2] = qHTS assay for small molecule agonists of the p53 signaling pathway - cell viability (AID 651633; calls by dose curve;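 further: p53RE-bla HCT reporter cells with a stable beta-lactamase p53 reporter; series mostly up to about 83 µM; nearly all actives have a fitted effect of over 30% in size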)
Outline: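 Viability counter-read: CellTiter-Glo luminescence (30 min, room temperature) in the same p53RE-bla plates. These plates had been exposed to compounds for 16 h at 37 C.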

[3] = qHTS assay for small molecules that induce genotoxicity in human embryonic kidney cells expressing luciferase-tagged ATAD5 - cell viability (AID 651634; calls by dose curve; further: nearly all actives have a fitted effect of over 25% in size)
Outline: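 Quantitative high-throughput format. HEK293T cells expressing ATAD5 fused to luciferase were plated at 2,000 cells/well and treated 15.5 hr with compound versus DMSO. Viability was determined by fluorescent live-cell protease substrate, 30 min at 37C.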

[4] = qHTS assay for small molecule disruptors of the mitochondrial membrane potential - cell viability (AID 720634; calls by dose curve;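 further: human HepG2 liver cancer cells; series mostly up to about 83 µM; nearly all actives have a fitted effect of over 20% in size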)
Outline: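 Same-well counter-screen: following the MMP dye addition, CellTiter-Glo was added to 1 hr compound-treated HepG2 cells and luminescence read after 30 min at room temperature.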

[5] = qHTS assay for small molecule disruptors of the mitochondrial membrane potential (AID 720635); further: potency means the concentration at half of the fitted maximal effect
Outline: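 Mitochondrial membrane potential tracked with Mito-MPS dye, red aggregates (ex 540/em 590 nm) against green monomers (ex 490/em 535 nm). Compound treatment 1 hr at 37C, dye 30 min in HepG2.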

[6] = qHTS assay to test for compound auto fluorescence at 590 nm (red) in HepG2 cells (AID 720674)
Outline: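 Red autofluorescence (Ex/Em 540/590 nm, Rose Bengal sodium equivalents) was measured in HepG2 cells, 2,000 per well in MEM plus 10% FBS, plated overnight at 37 C. Readings were taken 1 hr after adding 23 nL compound or DMSO, at 37 C and 5% CO2.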

[7] = qHTS assay to test for compound auto fluorescence at 535 nm (green) in HepG2 cells (AID 720675)
[8] = qHTS assay to test for compound auto fluorescence at 460 nm (blue) in HEK293 cells (AID 720678)
Outline: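 Measured: blue fluorescence (Ex 405/Em 460 nm) of compound-treated HEK293 cells, incubated overnight at 37C with 5% CO2 and scaled to triamterene equivalents.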

[9] = qHTS assay to test for compound auto fluorescence at 590 nm (red) in HEK293 cells (AID 720679)
Outline: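 Using HEK293 cells at 2,000 per well, the screen added 23 nL of each compound after cell attachment and incubated overnight (37C, 5% CO2). The plate reader then captured red-label fluorescence, Ex/Em 540/590nm.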

[10] = qHTS assay to test for compound auto fluorescence at 535 nm (green) in HEK293 cells (AID 720680)
[11] = qHTS assay to test for compound auto fluorescence at 460 nm (blue) in HEK293 cell free culture (AID 720681)
Outline: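 Blue fluorescence (Ex 405/Em 460 nm, triamterene-equivalent) was read immediately after pin transfer of compound or DMSO into medium (DMEM, 10% FBS) without cells.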

[12] = qHTS assay to test for compound auto fluorescence at 535 nm (green) in HEK293 cell free culture (AID 720682)
Outline: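 Fluorescein serves as the green reference fluorophore; each compound's intrinsic emission at 535 nm (excitation 485 nm) is reported as an equivalent amount of that dye, measured in serum-containing DMEM without cells.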

[13] = qHTS assay to test for compound auto fluorescence at 590 nm (red) in HEK293 cell free culture (AID 720683)
Outline: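 Red-channel autofluorescence of compounds in culture medium (DMEM, 10% FBS), no cells, measured at 540/590 nm. Rose Bengal sodium is the reference fluorophore for equivalence.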

[14] = qHTS assay to test for compound auto fluorescence at 590 nm (red) in HepG2 cell free culture (AID 720684)
Outline: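 No cells present: MEM + 10% FBS only. Compound pinned in, red label read (540/590 nm). Activity = fluorescence equivalent to Rose Bengal sodium.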

[15] = qHTS assay to test for compound auto fluorescence at 460 nm (blue) in HepG2 cell free culture (AID 720685)
Outline: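 Cell-free plates of MEM plus 10% FBS received 23 nL compound or DMSO vehicle; blue-channel (405/460 nm) intensity scored against triamterene as reference fluorophore.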

[16] = qHTS assay to test for compound auto fluorescence at 535 nm (green) in HepG2 cell free culture (AID 720686)
[17] = qHTS assay to test for compound auto fluorescence at 460 nm (blue) in HepG2 cells (AID 720687)
Outline: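 Blue-channel autofluorescence (Ex/Em 405/460 nm, triamterene-equivalent) was measured after 1 hr compound exposure at 37 C, 5% CO2. Cells were HepG2, plated overnight at 37 C in MEM plus 10% FBS.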

[18] = qHTS assay for small molecule agonists of the p53 signaling pathway (AID 651631; calls by dose curve; further: nearly all actives have a fitted effect of over 15% in size)
Outline: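 Read-out is beta-lactamase FRET fluorescence measured 2 h after substrate addition at room temperature, in HCT-116 cells with a p53 response element-driven reporter exposed to compounds for 16 h at 37 °C.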

[19] = target: Glucocorticoid receptor (Homo sapiens) (UniProt P04150); experiment: qHTS assay to identify small molecule agonists of the glucocorticoid receptor (GR) signaling pathway (AID 720691; active means well fitted activation curve with a large enough effect in the signal ratio in the repeat runs, not every such curve was filed as active; the % refers to the signal ratio)
Outline: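 A HeLa cervical cancer line expressing GR and a glucocorticoid response element-driven beta-lactamase gene is treated with compounds for 18 h; LiveBLAzer B/G FRET substrate is then applied and fluorescence read.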

[20] = target: Glucocorticoid receptor (Homo sapiens) (UniProt P04150); experiment: qHTS assay to identify small molecule antagonists of the glucocorticoid receptor (GR) signaling pathway (AID 720692; active means well fitted inhibition curve with a large enough effect in the signal ratio in the repeat runs, not every such curve was filed as active; the % refers to the signal ratio; further: potency means the concentration at half of the fitted maximal effect)
Outline: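 GRE-bla HeLa line, dex-stimulated (5 nM final). Compound exposure 18 h, 37 C. Beta-lactamase FRET read after 2 h RT substrate.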

Glucocorticoid receptor (Homo sapiens), sequence (P04150 whole entry, looked up): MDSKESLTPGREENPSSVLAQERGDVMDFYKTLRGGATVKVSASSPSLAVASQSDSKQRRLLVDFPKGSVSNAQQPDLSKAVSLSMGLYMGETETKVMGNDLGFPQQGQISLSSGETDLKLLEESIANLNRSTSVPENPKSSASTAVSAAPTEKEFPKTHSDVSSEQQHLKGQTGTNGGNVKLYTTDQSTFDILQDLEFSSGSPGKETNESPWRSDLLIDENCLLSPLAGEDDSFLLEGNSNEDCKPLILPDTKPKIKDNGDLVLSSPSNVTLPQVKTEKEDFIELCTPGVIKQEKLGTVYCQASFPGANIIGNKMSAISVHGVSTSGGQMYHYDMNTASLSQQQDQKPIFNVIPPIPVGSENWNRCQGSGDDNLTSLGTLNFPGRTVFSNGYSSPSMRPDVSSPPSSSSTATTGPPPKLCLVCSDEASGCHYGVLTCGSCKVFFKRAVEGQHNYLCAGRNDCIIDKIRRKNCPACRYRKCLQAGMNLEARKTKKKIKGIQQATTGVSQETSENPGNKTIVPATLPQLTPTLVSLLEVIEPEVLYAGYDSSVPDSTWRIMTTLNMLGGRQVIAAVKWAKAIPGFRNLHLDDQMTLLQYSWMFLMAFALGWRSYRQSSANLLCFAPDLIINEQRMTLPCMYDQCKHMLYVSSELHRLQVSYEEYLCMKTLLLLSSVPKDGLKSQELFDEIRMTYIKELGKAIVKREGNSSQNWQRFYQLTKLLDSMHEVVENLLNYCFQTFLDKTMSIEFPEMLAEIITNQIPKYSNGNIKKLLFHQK

Row | SMILES | Potency [1] | Potency [2] | Potency [3] | Potency [4] | Potency [5] | outcome [6] | outcome [7] | outcome [8] | outcome [9] | outcome [10] | outcome [11] | outcome [12] | outcome [13] | outcome [14] | outcome [15] | outcome [16] | outcome [17] | Potency [18] | outcome [19] | Potency [20]
1 | Nc1ccc(N)cc1 | 29.8 µM (active) | inactive | inactive | inactive | 841 nM (active) and 5.47 µM (active) and 3.86 µM (active) | inactive | inactive | inactive | inactive | inactive | inactive | inactive | inactive | inactive | inactive | inactive | inactive |  |  | 
2 | CC[N+](=O)[O-] | inactive | inactive | inactive | inactive |  | inactive | inactive | inactive | inactive | inactive | inactive | inactive | inactive | inactive | inactive | inactive | inactive | inactive | inactive | inactive
3 | Cc1cccc(N)c1C | inactive | inactive | inactive | inactive |  | inactive | inactive | inactive | inactive | inactive | inactive | inactive | inactive | inactive | inactive | inactive | inactive | inactive | inactive | inactive
4 | C=C(C)C(=O)OCC(CC)CCCC (configuration not stated) | inactive | inactive | inactive |  |  | inactive | inactive | inactive | inactive | inactive | inactive | inactive | inactive | inactive | inactive | inactive | inactive | inactive | inactive | inactive
5 | CC12CC1(C)C(=O)N(c1cc(Cl)cc(Cl)c1)C2=O (configuration not stated) | inactive | inactive | inactive |  |  | inactive | inactive | inactive | inactive | inactive | inactive | inactive | inactive | inactive | inactive | inactive | inactive |  | inactive | inactive
6 | C[C@]12CC[C@H](O)CC1=CC[C@@H]1[C@@H]2CC[C@]2(C)C(=O)CC[C@@H]12 | inactive | inactive | inactive | inactive |  | inactive | inactive | inactive | inactive | inactive | inactive | inactive | inactive | inactive | inactive | inactive | inactive |  |  | 43.7 µM (active) and 43.6 µM (active)
7 | C[C@H]1C(=O)O[C@@H]2CCN3CC=C(COC(=O)[C@](C)(O)[C@]1(C)O)[C@H]23 | inactive | inactive | inactive |  |  | inactive | inactive | inactive | inactive | inactive | inactive | inactive | inactive | inactive | inactive | inactive | inactive | inactive | inactive | inactive
8 | Oc1ccc(Cl)cc1 |  | inactive | inactive |  |  | inactive | inactive | inactive | inactive | inactive | inactive | inactive | inactive | inactive | inactive | inactive | inactive | inactive |  | 
9 | OCCCCO |  | inactive | inactive | inactive | inactive | inactive | inactive | inactive | inactive | inactive | inactive | inactive | inactive | inactive | inactive | inactive | inactive | inactive | inactive | inactive
10 | CN1C(=O)CCS(=O)(=O)C1c1ccc(Cl)cc1 (configuration not stated) | inactive |  | inactive | inactive | inactive | inactive | inactive | inactive | inactive | inactive | inactive | inactive | inactive | inactive | inactive | inactive | inactive |  | inactive | inactive
11 | O=C(O)Cc1ccccc1 | inactive | inactive | inactive | inactive | inactive | inactive | inactive | inactive | inactive | inactive | inactive | inactive | inactive | inactive | inactive | inactive | inactive |  |  | 
12 | CN(C)C(=O)Cl | inactive | inactive | inactive | inactive | inactive | inactive | inactive | inactive | inactive | inactive | inactive | inactive | inactive | inactive | inactive | inactive | inactive |  | inactive | inactive
13 | CN(C)NC(=O)CCC(=O)O |  | inactive |  | inactive | inactive | inactive | inactive | inactive | inactive | inactive | inactive | inactive | inactive | inactive | inactive | inactive | inactive | inactive |  | 
14 | O=S(=O)(O)OOS(=O)(=O)O | inactive | inactive | inactive |  |  | inactive | inactive | inactive | inactive | inactive | inactive | inactive | inactive | inactive | inactive | inactive | inactive |  |  | 
15 | CCNc1nc(Cl)nc(NC(C)C)n1 | inactive | inactive | inactive |  |  | inactive | inactive | inactive | inactive | inactive | inactive | inactive | inactive | inactive | inactive | inactive | inactive | inactive | inactive | inactive
16 | Oc1c(Br)cc(Br)cc1Br | inactive | inactive | inactive | inactive | 48.7 µM (active) and 54.5 µM (active) | inactive | inactive | inactive | inactive | inactive | inactive | inactive | inactive | inactive | inactive | inactive | inactive |  |  | 
17 | ClC(Cl)c1ccccc1 | inactive | inactive | inactive | inactive | inactive | inactive | inactive | inactive | inactive | inactive | inactive | inactive | inactive | inactive | inactive | inactive | inactive |  | inactive | inactive
18 | O=C(O)c1cc(Oc2ccc(C(F)(F)F)cc2Cl)ccc1[N+](=O)[O-] | inactive | inactive | inactive | inactive | inactive | inactive | inactive | inactive | inactive | inactive | inactive | inactive | inactive | inactive | inactive | inactive | inactive |  | inactive | inactive
